From PubChem BioAssay (Tox21) come the findings set out here.

Each structure is given as a SMILES string. Inconclusive results are not listed. A call without a number means that no potency is given here. Some compounds were tested as several samples or in several runs, with calls that do not always agree. Active and inactive are the calls of the source. Calls follow the shape of the dose curve; as a rule, active = well fitted cell-killing curve with a large enough effect in the repeat runs; inconclusive = weak or mixed curves, or effect the other way; inactive = flat fitted curve, though single readings scatter.
Potency is read from the fitted curve at half-maximal effect.

A short description of this experiment: qHTS RealTime-Glo MT Cell Viability Assay in HEK293 cells - 32 hour (AID 1224868). Also: nearly all actives have a fitted effect of over 50% in size. As to activity change, negative = cytotoxic: top concentration of the series differs between compounds. The conditions noted are these: RealTime-Glo luminescence; series mostly up to 76.8 µM. An excerpt:
National Center for Advancing Translational Sciences [NCATS]
NIH Chemical Genomics Center [NCGC]
U.S. Environmental Protection Agency [EPA]
National Institutes of Environmental Health Sciences [NIEHS]
National Toxicology Program [NTP]
U.S. Food and Drug Administration [FDA]
Measure of cell viability is critical in the cell-base assay. Analysis of cell viability is necessary for the characterization of cell responses to cytotoxic drugs and environmental stress. A RealTime-Glo MT Cell Viability Assay to monitor cell viability in real time of continues cell culture during 40 hours of compound treatment was used to screen Tox21 10K library compounds in Hek293 cells. The RealTime-Glo MT Cell Viability Assay is a nonlytic, homogeneous, bioluminescent method to measure cell viability in real time using a simple, plate-based method. The assay involves adding NanoLuc luciferase and a cell-permeant prosubstrate to cells in culture. Viable cells reduce the proprietary prosubstrate to generate a substrate for NanoLuc luciferase. This substrate diffuses from cells into the surrounding culture medium, where it is rapidly used by the NanoLuc Enzyme to produce a luminescent signal. The signal correlates with the number of viable cells, making the assay well suited for cytotoxicity studies.
Tox21 Assay Protocol Summary:
The mixture of Hek293 cell suspension and reagents were dispensed at 600cells/6 ul/well in 1536-well tissue culture treated black solid bottom plates using a Multidrop dispenser. After the assay plates were incubated at a 37 C/5% CO2 incubator for 5 hours, 23 nL of compounds dissolved in DMSO, positive and negative controls was transferred to the assay plate by a pintool work station. The plates were incubated at 37 C for 40 hours. The luminescence intensity were measured at 0h, 8h, 16h, 24h, 32h and 40h time points using ViewLux plate reader during compound treatment.
Background: Quantitative high-throughput screening tests each substance at several concentrations.
Consider `COP(=O)(OC)O/C(C)=C/C(=O)N(C)C`, for which the Potency entry is “inactive”.
On the same count and under the same terms, in the case of `CCNc1nc(NCC)nc(SC)n1` it was “inactive”; in that of `CCN[C@H](C)Cc1cccc(C(F)(F)F)c1`, “inactive”.
`C#CCOC(=O)/C=C(C)/C=C/CC(C)CCCC(C)C` (stereo not given): the Potency entry was “inactive”.
On the same count and under the same terms, in the case of `C#CC(C)(C)O` it was “inactive”; in that of `CC1=C2[C@H]3OC(=O)[C@@H](C)[C@@H]3CC[C@@]2(C)C=CC1=O`, “inactive”.
Regarding `C/C=C/CC#N`, the Potency result was “inactive”.
`CCCOC(=O)c1cncn1C(C)c1ccccc1` (stereo not given): the Potency result was “inactive”.
Same read-out and setting: the entry for `CC(C)C(C)(N)C#N` (stereo not given) is “inactive”; for `CCCC(C)C1(CC)C(=O)N=C(S)NC1=O` (stereo not given) it is “inactive”; for `C1CN2CCC1CC2` it is “inactive”.
For the compound `Cn1c(CCCC(=O)O)nc2cc(N(CCCl)CCCl)ccc21`, the Potency entry was “inactive”.
As for `CCN1CCCC1CNC(=O)C(O)(c1ccccc1)c1ccccc1` (stereo not given), the Potency result was “inactive”.
As for `Cc1ccc2cc(C)ccc2c1`, the Potency entry is “inactive”.
Consider `[O-][Br+2]([O-])O`, for which the Potency result was “inactive”.
As to `CON(C)C(=O)Nc1ccc(Br)cc1`, the Potency entry was “inactive”.
For the compound `CS(=O)(=O)c1ccc(C(=O)C2C(=O)CCCC2=O)c(Cl)c1COCC(F)(F)F`, the Potency result was “inactive”.
Still for that read-out and setting: the entry for `CNC(=O)NC(O)C(Cl)(Cl)Cl` (stereo not given) is “inactive”; for `CCc1ccc(C2CCNCC2)cc1` it is “inactive”.
The same measure, in the same setting: the figure for `ClC1=C(Cl)C2(Cl)C(CBr)CC1(Cl)C2(Cl)Cl` (stereo not given) is 49 µM (active) and inactive; for `CCCC[N+](=O)[O-]` it is “inactive”; for `O=C/C=C/c1ccco1` it is “inactive”.
In the case of `CCC(C)C(C)(COC(N)=O)COC(N)=O` (stereo not given), the Potency entry is “inactive”.
For `CC(C)(C)NC[C@H](O)c1ccc(O)cc1Cl`, the Potency result is “inactive”.
Turning to `COc1cccc(C=O)c1`, the Potency result was “inactive”.
Consider `CN(CCO)CCO`, for which the Potency result was “inactive”.
Consider `CC(=O)OCC1=C(C(=O)O)N2C(=O)[C@@H](N)[C@H]2SC1`, for which the activity change, negative = cytotoxic was 19.8% [at 15.8 µM] (inactive).
For `CCC1(CC)C(=O)C=CNC1=O`, the Potency entry was “inactive”.
For `CCC1(c2cccc(O)c2)CCCCN(C)C1` (stereo not given), the Potency result is “inactive”.
`O=C(Cl)c1ccccc1`: the Potency result is “inactive”.
Same read-out and setting: in the case of `O=C(NC(=O)c1c(F)cccc1F)Nc1cc(Cl)c(F)c(Cl)c1F` it was “inactive”; in that of `O=C(Cl)C(Cl)Cl`, “inactive”.
Take `CCCOC(=O)Cc1ccc(OCC(=O)N(CC)CC)c(OC)c1`: the Potency result is “inactive”.
On to `N[C@@H](Cc1ccc(Oc2cc(I)c(O)c(I)c2)c(I)c1)C(=O)O`, for which the Potency entry is “inactive”.
The same measure, in the same setting: the entry for `CCN[C@@H](C)Cc1cccc(C(F)(F)F)c1` is “inactive”; for `CC(C)NCC(O)c1ccc([N+](=O)[O-])cc1` (stereo not given) it is “inactive”; for `CCOC(=O)CCl` it is “inactive”.
In the case of `ClC(Cl)(Cl)Cl`, the Potency result is “inactive”.
For `CN(C)CCc1c[nH]c2cccc(OP(=O)(O)O)c12`, the Potency entry is “inactive”.
Same read-out and setting: in the case of `CCc1cc(OC)c(C[C@H](C)N)cc1OC` it was “inactive”.
